Experimental data as given in PubChem BioAssay (NCATS).
Inconclusive results are not listed. The source made the active and inactive calls. Unless noted, the call rests on the fitted dose curve; in most records, active means well fitted curve in the direction sought with a large enough effect; inconclusive means small, poorly fitted or top-dose-only effect, or another doubt; inactive means no such curve, though single readings can be large; an effect the other way counts as inactive or inconclusive.

Key:
[1] = target: T1, Hexokinase-4 (Homo sapiens) + Glucokinase regulatory protein (Homo sapiens) (UniProt P35557+Q14397); test: qHTS assay for inhibitors of recombinant human GCK-GKRP interaction: Diaphorase-coupled assay (AID 743205)
Summary of the method: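 GST-GCK (10 nM) with FLAG-GKRP (10 nM), 5 mM glucose and 0.4 mM ATP in pH 7.6 Hepes; compounds preincubated 20 min with substrate. G6PDH/diaphorase coupling converts resazurin to resorufin, read kinetically (ex 525/em 590 nm) for 30 min.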

[2] = target: T1, Hexokinase-4 (Homo sapiens) + Glucokinase regulatory protein (Homo sapiens); test: qHTS assay for inhibitors of recombinant human GCK-GKRP interaction: ADP-Glo assay (AID 743206);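 further: plate controls were DMSO plus enzyme for no effect and no enzyme for full effect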
Summary of the method: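 Pin-transferred compounds meet a 15 nM GST-GCK/15 nM FLAG-GKRP/2 uM S6P mix (dispense concentrations). ATP is then added to 0.4 mM final with 5 mM glucose, and the reaction runs 60 min at room temperature. ADP is quantified luminescently.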

[3] = target: T1, Hexokinase-4 (Homo sapiens) + Glucokinase regulatory protein (Homo sapiens); test: qHTS assay for inhibitors of recombinant human GCK-GKRP interaction: HTRF assay (AID 743207);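 further: 0% = DMSO with GCK present and -100% = DMSO wells lacking GCK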
Summary of the method: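 GST-GCK and FLAG-GKRP (5 nM each) were combined with 2 uM S6P in pH 7.1 Hepes/MgCl2/KCl/DTT buffer, then compound and anti-FLAG XL665/anti-GST K antibodies were added. After 60 min at room temperature, HTRF 665/615 nm emission was read.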

[4] = qHTS assay for measurement of the activity of small molecule inhibitors on Zika virus induced Caspase-3 activity in human iPSC derived neural progenitor cells (hNPCs) (AID 1224857); further: % of control where 0% means no effect; nearly all actives have a fitted effect of over 65% in size
Summary of the method: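 Caspase-3/7 induction by a 6-hour ZIKV infection was quantified with a luminescent Caspase-Glo 3/7 reagent incubated 30 minutes at room temperature. Compounds were preincubated with hNPCs for 1 hour; inhibition was calculated against uninfected and infected control wells.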

[5] = qHTS assay for measurement of the activity of small molecule inhibitors on Zika virus induced Caspase-3 activity in human astrocytoma cells (AID 1224859);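 further: plate controls were ZIKV-infected untreated cells for no effect and uninfected cells for full effect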
Summary of the method: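 In SNB-19 cells plated at 250 cells/well and grown 16-20 h, compounds were applied 1 h before ZIKV (2 FFU/cell). Six hours later caspase-3/7 luminescence was recorded.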

[6] = Natriuretic polypeptide receptor (hNpr1) antagonism - Pilot counterscreen GloSensor control cell line (AID 1347045; calls by dose curve; further: potency means the concentration at half of the fitted maximal effect)
Summary of the method: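 Control counterscreen: luciferase cGMP-biosensor HEK293 cells (no Npr1) received compound for 30 min at room temperature after GloSensor substrate loading. Luminescence was measured before and 20 min after soluble guanylyl cyclase activation by 50 uM nitroprusside.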

[7] = target: Atrial natriuretic peptide receptor 1 (Homo sapiens) (UniProt P16066); test: Natriuretic polypeptide receptor (hNpr1) antagonism - Pilot screen (AID 1347049; calls by dose curve;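 further: HEK293 cells with hNpr1 and GloSensor cGMP luciferase stimulated by 0.1 nM hNppA; agonist-evoked cGMP luminescence read 20 min after hNppA addition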; further: potency means the concentration at half of the fitted maximal effect)
Summary of the method: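 Receptor antagonism read as cGMP-dependent luminescence in hNpr1/pGS-40F HEK293 cells: pre-read after 30 min compound exposure, post-read 20 min after hNppA agonist at 0.1 nM final, all at room temperature, protected from light; A-71915 titration as control.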

[8] = target: Atrial natriuretic peptide receptor 2 (Homo sapiens) (UniProt P20594); test: Natriuretic polypeptide receptor (hNpr2) antagonism - Pilot subtype selectivity assay (AID 1347050; calls by dose curve; further: potency means the concentration at half of the fitted maximal effect)
Summary of the method: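 Antagonist mode: compounds (LOPAC1280, seven 1:5 dilutions) added 30 min before 1 nM hNppC stimulation of hNpr2-HEK293 cGMP-sensor cells; luminescence read before and 20 min after agonist at ambient temperature.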

[9] = qHTS Assay for Identifying Gametocytocidal Compounds (AID 743244); further: potency means the concentration at half of the fitted maximal effect;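 on max response: on the % scale 0 is the no-effect control and ±100 the full control effect; actives lower the fluorescent signal which means gametocytes are killed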; settings: P. falciparum 3D7 stage III-V gametocytes, alamarBlue, 72 h; max response: stronger effect = lower value
Summary of the method: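 Late gametocytes (III–V), P. falciparum 3D7; 72 h drug, then 24 h alamarBlue; resazurin reduction read by fluorescence.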

[10] = P-glycoprotein substrates identified in KB-3-1 adenocarcinoma cell line, qHTS therapeutic library screen (AID 1346986); further: nearly all actives have a fitted effect of over 60% in size;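 further: potency means the concentration at half of the fitted maximal effect; potency is for cytotoxicity meaning loss of cell viability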
Summary of the method: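 Viability read by CellTiter-Glo after 72 h compound exposure in dose-response of KB-3-1 and KB-8-5-11 (P-gp-high) cells. Hits needed AC50 < 10 uM, >50% maximum response and curve class -1.1 to -2.4. Cherry-picks retested ± tariquidar, including pcDNA/MDR-19 HEK-293 pair.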

[11] = P-glycoprotein substrates identified in KB-8-5-11 adenocarcinoma cell line, qHTS therapeutic library screen (AID 1346987); further: nearly all actives have a fitted effect of over 65% in size; further: potency means the concentration at half of the fitted maximal effect
Summary of the method: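 Compounds are pinned in dose-response onto KB-8-5-11 cells (500 cells/well, colchicine-free medium) and left 72 h at 37 degree C. CellTiter-Glo luminescence then yields AC50 values.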

[12] = qHTS assay for cell viability of HEK293 cells (AID 743288); settings: ATP luminescence (CellTiter-Glo), 18 h; max response: stronger effect = lower value; further: on the % scale 0 is the no-effect control and ±100 the full control effect; nearly all actives have a fitted effect of over 50% in size
Summary of the method: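 After 18 h compound exposure at 37 C, parental HEK293 cells (2,000/well) are lysed with CellTiter-Glo and luminescence is read following 30 min at room temperature.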

[13] = qHTS assay for cell viability of the p53RE-bla HCT-116 cell line (AID 743292); further: potency means the concentration at half of the fitted maximal effect; nearly all actives have a fitted effect of over 55% in size
Summary of the method: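 Viability of compound-treated p53RE-bla HCT-116 cells is taken from ATP-dependent luciferase luminescence. Treatment lasts 16 h at 37 C after a 5 h settling period; detection follows 30 min at room temperature.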

[14] = qHTS profiling for inhibitors of Plasmodium falciparum (3D7) proliferation (AID 743322);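 further: infected erythrocytes exposed to compound for 72 h before lysis; 100% = DMSO vehicle wells and 0% = 0.29 µM artemisinin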; settings: P. falciparum 3D7 proliferation; at 28.7 µM (top of the series)
Summary of the method: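 Parasite DNA was quantified by SYBR Green I fluorescence (ex 485, em 535 nm) after overnight lysis in saponin/Triton buffer at room temperature. Cultures at 0.3% parasitemia and 2.5% hematocrit were first exposed to compound for 72 h at 37 C; signals were normalised to artemisinin (0.29 uM) and vehicle wells.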

[15] = qHTS profiling for inhibitors of Plasmodium falciparum (DD2) proliferation (AID 743323; call rule not given here); settings: lower = more inhibition; at 28.7 µM (top of the series)
Summary of the method: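 SYBR Green fluorescence (ex 485, em 535 nm) of lysed cultures gives parasite DNA content; wells normalized to artemisinin (0.29 uM) and DMSO controls. Infected red cells: 0.3% parasitemia, 2.5% hematocrit, 72 h, 37 C.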

[16] = qHTS profiling for inhibitors of Plasmodium falciparum (HB3) proliferation (AID 743324); settings: Plasmodium falciparum HB3 blood-stage proliferation; at 28.7 µM (top of the series);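 further: 100% = DMSO vehicle wells and 0% = artemisinin-treated control wells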
Summary of the method: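 SYBR Green fluorescence (485 ex/535 em) of lysed cultures, incubated overnight at room temperature in the dark, quantifies parasite DNA. Infected erythrocytes at 0.3% parasitemia and 2.5% hematocrit were exposed 72 h; values normalized to DMSO and 0.29 uM artemisinin controls.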

Atrial natriuretic peptide receptor 2 (Homo sapiens), sequence (P20594 whole entry, looked up): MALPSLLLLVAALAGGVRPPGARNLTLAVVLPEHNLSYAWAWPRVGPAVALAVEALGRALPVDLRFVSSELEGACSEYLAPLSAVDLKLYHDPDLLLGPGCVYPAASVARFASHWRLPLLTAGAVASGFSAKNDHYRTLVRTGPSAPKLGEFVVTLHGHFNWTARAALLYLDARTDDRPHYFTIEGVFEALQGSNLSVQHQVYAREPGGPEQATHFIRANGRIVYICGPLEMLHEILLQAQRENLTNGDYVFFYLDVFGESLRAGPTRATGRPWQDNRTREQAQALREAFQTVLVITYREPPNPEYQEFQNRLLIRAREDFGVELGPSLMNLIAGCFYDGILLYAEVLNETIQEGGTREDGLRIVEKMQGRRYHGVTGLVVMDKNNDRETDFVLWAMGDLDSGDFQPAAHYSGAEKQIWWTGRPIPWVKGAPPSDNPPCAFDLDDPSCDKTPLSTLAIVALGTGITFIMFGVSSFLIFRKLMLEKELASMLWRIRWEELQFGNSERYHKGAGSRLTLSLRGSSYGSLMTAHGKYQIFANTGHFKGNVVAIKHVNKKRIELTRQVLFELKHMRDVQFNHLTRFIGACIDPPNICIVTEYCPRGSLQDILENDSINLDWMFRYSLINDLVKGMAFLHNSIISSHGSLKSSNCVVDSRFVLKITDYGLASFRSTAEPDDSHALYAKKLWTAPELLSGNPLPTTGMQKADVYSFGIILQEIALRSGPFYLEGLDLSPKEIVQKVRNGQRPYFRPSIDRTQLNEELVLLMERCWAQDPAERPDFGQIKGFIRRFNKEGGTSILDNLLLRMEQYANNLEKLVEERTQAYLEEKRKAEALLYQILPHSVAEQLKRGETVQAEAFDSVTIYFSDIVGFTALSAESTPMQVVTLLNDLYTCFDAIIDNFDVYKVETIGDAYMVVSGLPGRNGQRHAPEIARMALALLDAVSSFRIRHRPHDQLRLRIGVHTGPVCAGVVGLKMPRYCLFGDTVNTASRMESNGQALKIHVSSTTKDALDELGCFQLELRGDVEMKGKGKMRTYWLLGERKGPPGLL
T1 sequence (P35557 whole entry, looked up): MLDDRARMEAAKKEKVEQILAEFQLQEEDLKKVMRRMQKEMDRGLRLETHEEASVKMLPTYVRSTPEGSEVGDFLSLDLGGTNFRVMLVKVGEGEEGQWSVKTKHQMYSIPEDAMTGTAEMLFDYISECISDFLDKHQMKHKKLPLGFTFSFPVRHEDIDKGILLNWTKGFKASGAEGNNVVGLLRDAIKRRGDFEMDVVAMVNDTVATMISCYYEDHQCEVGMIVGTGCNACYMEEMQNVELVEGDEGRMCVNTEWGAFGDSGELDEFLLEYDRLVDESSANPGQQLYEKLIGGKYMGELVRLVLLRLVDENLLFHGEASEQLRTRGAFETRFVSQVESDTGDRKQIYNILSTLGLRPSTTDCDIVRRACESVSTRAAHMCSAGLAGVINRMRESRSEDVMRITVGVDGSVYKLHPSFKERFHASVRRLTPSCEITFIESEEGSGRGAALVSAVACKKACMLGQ
T1 sequence (Q14397 whole entry, looked up): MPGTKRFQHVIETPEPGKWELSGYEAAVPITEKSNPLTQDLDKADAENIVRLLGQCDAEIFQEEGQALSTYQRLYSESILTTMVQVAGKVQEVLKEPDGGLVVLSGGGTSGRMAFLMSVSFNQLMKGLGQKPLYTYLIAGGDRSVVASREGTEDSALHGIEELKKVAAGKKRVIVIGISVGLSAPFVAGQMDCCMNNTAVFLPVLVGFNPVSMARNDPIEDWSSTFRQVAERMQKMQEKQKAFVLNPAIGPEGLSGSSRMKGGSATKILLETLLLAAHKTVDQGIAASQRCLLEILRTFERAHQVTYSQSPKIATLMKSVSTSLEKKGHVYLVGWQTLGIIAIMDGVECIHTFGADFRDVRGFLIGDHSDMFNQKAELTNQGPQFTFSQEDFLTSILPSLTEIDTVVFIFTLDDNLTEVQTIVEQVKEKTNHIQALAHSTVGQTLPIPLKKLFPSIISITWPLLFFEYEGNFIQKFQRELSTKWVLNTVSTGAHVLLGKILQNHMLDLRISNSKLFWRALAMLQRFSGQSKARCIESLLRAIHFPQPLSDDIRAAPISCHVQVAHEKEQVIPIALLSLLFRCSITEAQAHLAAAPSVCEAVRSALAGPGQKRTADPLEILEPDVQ
Atrial natriuretic peptide receptor 1 (Homo sapiens), sequence (P16066 whole entry, looked up): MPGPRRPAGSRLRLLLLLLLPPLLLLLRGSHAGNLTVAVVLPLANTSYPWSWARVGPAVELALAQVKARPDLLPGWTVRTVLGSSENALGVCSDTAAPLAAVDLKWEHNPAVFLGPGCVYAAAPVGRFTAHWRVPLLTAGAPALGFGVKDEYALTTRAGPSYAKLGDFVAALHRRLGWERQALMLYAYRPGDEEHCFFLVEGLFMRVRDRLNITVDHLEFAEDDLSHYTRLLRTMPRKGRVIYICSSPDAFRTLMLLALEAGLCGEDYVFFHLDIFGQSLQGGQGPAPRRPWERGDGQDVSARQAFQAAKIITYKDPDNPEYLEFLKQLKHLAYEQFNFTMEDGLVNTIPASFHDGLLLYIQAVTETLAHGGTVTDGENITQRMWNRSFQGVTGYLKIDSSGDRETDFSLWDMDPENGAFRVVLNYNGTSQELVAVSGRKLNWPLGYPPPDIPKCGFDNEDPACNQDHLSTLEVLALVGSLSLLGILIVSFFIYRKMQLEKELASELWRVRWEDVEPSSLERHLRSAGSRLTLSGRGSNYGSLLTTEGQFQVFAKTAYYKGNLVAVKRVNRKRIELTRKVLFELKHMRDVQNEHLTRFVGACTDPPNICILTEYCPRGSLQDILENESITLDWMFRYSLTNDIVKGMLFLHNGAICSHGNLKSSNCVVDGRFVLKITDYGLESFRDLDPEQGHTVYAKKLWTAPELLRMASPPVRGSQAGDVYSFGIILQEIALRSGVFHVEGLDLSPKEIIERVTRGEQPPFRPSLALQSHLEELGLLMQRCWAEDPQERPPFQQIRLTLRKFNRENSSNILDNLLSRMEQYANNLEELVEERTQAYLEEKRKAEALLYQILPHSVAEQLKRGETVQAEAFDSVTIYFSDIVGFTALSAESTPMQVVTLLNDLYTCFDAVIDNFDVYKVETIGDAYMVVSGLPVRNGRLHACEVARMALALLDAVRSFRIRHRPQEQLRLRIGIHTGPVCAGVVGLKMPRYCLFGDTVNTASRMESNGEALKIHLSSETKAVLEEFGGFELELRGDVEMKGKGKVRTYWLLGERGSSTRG

Cc1cccc(C2CN(C)CCc3c2cc(O)c(O)c3Cl)c1 (stereo not drawn)
inactive: Potency [1] | Potency [2] | Potency [3] | Potency [4] | Potency [5] | Potency [6] | Potency [7] | Potency [8]

Nc1ncnc2c1c(-c1ccc(Oc3ccccc3)cc1)cn2C1CCCC1
active: Potency [10] 1.64 µM | Potency [11] 14.6 µM
inactive: Potency [1] | Potency [2] | Potency [3] | max response [9] 4.42% | Potency [4] | Potency [5] | Potency [7] | Potency [8]

O=C1Nc2ccc(I)cc2/C1=C/c1cc(Br)c(O)c(Br)c1
inactive: Potency [1] | Potency [2] | max response [9] -8.13% | Potency [4] | Potency [5] | Potency [10] | Potency [11] | Potency [7] | Potency [8]

N[C@H](C(=O)O)c1cc(O)cc(O)c1
inactive: Potency [1] | Potency [2] | Potency [3] | Potency [4] | Potency [5] | Potency [6] | Potency [7] | Potency [8]

CCCCOC(=O)NS(=O)(=O)c1sc(CC(C)C)cc1-c1ccc(Cn2c(CC)nc3c(C)cc(C)nc32)cc1
inactive: Potency [1] | Potency [2] | Potency [3] | Potency [4] | Potency [5] | Potency [6] | Potency [7] | Potency [8]

N#Cc1cc([N+](=O)[O-])c2sc(C(N)=O)[n+]([O-])c2c1
inactive: Potency [1] | Potency [2] | Potency [3] | Potency [4] | Potency [5] | Potency [10] | Potency [11] | Potency [7] | Potency [8]
active: Potency [6] 14.7 µM

CN(C)S(=O)(=O)c1ccc2c(c1)/C(=C/c1cc3c([nH]1)CCCC3)C(=O)N2
active: Potency [11] 6.51 µM
inactive: Potency [2] | Potency [3] | max response [9] -2.03% | Potency [4] | Potency [5]

Brc1c(Br)c(Br)c2[nH]cnc2c1Br
inactive: Potency [1] | Potency [2] | Potency [3] | Potency [4] | Potency [5] | Potency [6] | Potency [7] | Potency [8]

c1ccc(C2CN3CCSC3=N2)cc1 (stereo not drawn)
inactive: Potency [1] | Potency [2] | Potency [3] | Potency [4] | Potency [5] | Potency [6] | Potency [7] | Potency [8]

CC(C)NCC(O)COc1ccc(CC(N)=O)cc1 (stereo not drawn)
inactive: Potency [1] | Potency [2] | Potency [3] | Potency [4] | Potency [5] | Potency [6] | Potency [7] | Potency [8]

O[Si](CCCN1CCCCC1)(c1ccc(F)cc1)C1CCCCC1 (stereo not drawn)
inactive: Potency [1] | Potency [2] | Potency [3] | Potency [4] | Potency [5] | Potency [6] | Potency [7] | Potency [8]

O=C(O)c1cc(=O)cc(C(=O)O)[nH]1
inactive: Potency [1] | Potency [2] | Potency [3] | Potency [4] | Potency [5] | Potency [6] | Potency [7] | Potency [8]

COc1ccccc1N1CCN(CCCCN2C(=O)c3ccccc3C2=O)CC1
inactive: Potency [1] | Potency [2] | Potency [3] | Potency [4] | Potency [5] | Potency [6] | Potency [7] | Potency [8]

CC[n+]1c(/C=C/C=C2/N(C)c3ccccc3C2(C)C)sc2ccccc21
active: Potency [6] 0.233 µM | Potency [7] 0.213 µM | Potency [8] 0.233 µM
inactive: Potency [1] | Potency [2] | Potency [4] | Potency [5]

COc1ccc(NC(=O)c2ccc(-c3ccc(-c4noc(C)n4)cc3C)cc2)cc1N1CCN(C)CC1
inactive: Potency [1] | Potency [2] | Potency [3] | Potency [4] | Potency [5] | Potency [6] | Potency [7] | Potency [8]

CCCc1c(-c2ccc(O)cc2)nn(-c2ccc(O)cc2)c1-c1ccc(O)cc1
active: Potency [13] 70.8 µM
inactive: Potency [1] | Potency [2] | Potency [3] | max response [9] 23.6% | max response [12] -10.3% | Potency [4] | Potency [5] | Potency [6] | Potency [7] | Potency [8]

Cc1nc(N=Nc2cc(S(=O)(=O)O)c3cc([N+](=O)[O-])cc(S(=O)(=O)O)c3c2)c(COP(=O)(O)O)c(C=O)c1O
inactive: Potency [1] | Potency [2] | max response [9] -2.01% | Potency [4] | Potency [5] | Potency [6] | Potency [7] | Potency [8]

C[C@H]1CC2C3CCC4=CC(=O)C=C[C@]4(C)[C@@]3(Cl)[C@@H](O)C[C@]2(C)[C@@]1(O)C(=O)CO (stereo partly drawn)
inactive: Potency [1] | Potency [2] | max response [9] -6.5% | Potency [4] | Potency [5] | Potency [6] | Potency [7] | Potency [8]

O=[N+]([O-])c1cccc2cn[nH]c12
inactive: Potency [1] | Potency [2] | max response [9] 8.31% | Potency [4] | Potency [5] | Potency [6] | Potency [7] | Potency [8]

CCC(=O)N1CCN(C(=O)c2ccccc2)CC1
inactive: Potency [1] | Potency [2] | max response [9] 9.08% | Potency [4] | Potency [5] | Potency [6] | Potency [7] | Potency [8]

Cc1cccc(C)c1OCC(N)C(C)C (stereo not drawn)
-0.0097%: remaining proliferation (% of control), lower = more inhibition [16]
active: Potency [9] 23.5 µM
-0.502%: remaining parasite growth % (stronger effect = lower value) [14]
inactive: Potency [1] | Potency [2] | Potency [4] | Potency [5] | Potency [6] | Potency [7] | Potency [8]
-0.0581%: activity, percent of control [15]

OC1(c2ccc(Cl)cc2)CCN(Cc2c[nH]c3ccccc23)CC1
inactive: Potency [1] | Potency [3] | Potency [4] | Potency [5] | Potency [6] | Potency [7] | Potency [8]
